Measurements: ChEMBL document CHEMBL3988442, “University of Dundee, Small-Polar-MMV Screening Library” (2021)
Screen size: about 48,000 compounds; about 13,000 (27%) showed an effect of 50% or more. The list shows a part of the results.

Tested on: Wolbachia pipientis
Assay: Anti-Wolbachia Cell-Based Screen
Assay type: functional
Design: scale not given: in the data most compounds retested in dose-response had high values
Conditions: 5 µM

Compared with Cc1cc(CN2C[C@H]3CC[C@@H]2CN(Cc2c(C)noc2C)C3)ccc1F, Cc1cc(C)c(Cn2cncn2)cc1CN1CC[C@H]2CC[C@@H](C1)N2 is higher in “Percent Effect” value: -0.5585% for the first, 27.46% for the second.

Compared with COCc1cccc(C(=O)N(C)Cc2ncc(C)c(OC)c2C)c1, COc1cc(C(=O)N(C)Cc2nccn2CC(F)(F)F)ccc1C is higher in “Percent Effect” value: 6.137% for the first, 111.1% for the second.

Compared with CCOc1ccc(C(=O)N(C)Cc2nccn2CC(F)(F)F)cc1, FC(F)(F)Cn1ccnc1CNCCn1cccn1 is lower in “Percent Effect” value: 117.2% for the first, -10.84% for the second.

Compared with CN(C)CC1CCN(Cc2nccn2CC(F)(F)F)CC1, CC(O)C1CCN(Cc2nccn2CC(F)(F)F)CC1 (configuration not stated) is lower in “Percent Effect” value: 2.033% for the first, -9.918% for the second.

Going from O=C(O)C(F)(F)F.O=C(O)C(F)(F)F.c1cncc(CN2CCOC(c3ncn4c(C5CC5)cccc34)C2)c1 (configuration not stated) to CC(=O)N1CCC(c2nc3ccc(NC4CCC4)cn3n2)CC1.O=C(O)C(F)(F)F, the “Percent Effect” value rises from -19.22% to 124.1%.

First: Cc1ncsc1CCn1ccnc1-c1cc2n(n1)CCCNC2
Second: Cc1ncnc(N2CCCN(c3nc4ccccc4s3)CC2)c1C
The “Percent Effect” value of the first is lower: -9.491% for the first, -5.721% for the second.

First: COc1cc(C)c(C(C)NC(=O)Nc2nnc(C)s2)cc1OC (configuration not stated)
Second: COc1cc(C)c(NC(=O)NCCn2cccc2)cc1OC
The “Percent Effect” value of the first is lower: -2.297% for the first, 2.296% for the second.

Going from CC1CN(Cc2ccccc2)CCCN1CCNS(C)(=O)=O (configuration not stated) to CC1CN(Cc2ccccc2)CCCN1CCS(C)(=O)=O (configuration not stated), the “Percent Effect” value falls from 2.156% to -9.711%.

Compared with CO[C@@H]1CN(C)S(=O)(=O)[C@@]12CCN(Cc1ccccc1)C2, CO[C@H]1CN(C)S(=O)(=O)[C@@]12CCN(Cc1ccccc1)C2 is lower in “Percent Effect” value: 116.7% for the first, 109.7% for the second.

Compared with COc1ccc(OCC(C)NS(C)(=O)=O)cc1 (configuration not stated), CCN(c1ccc(C(=O)NCc2ccnc(C)n2)cc1)C(C)C is lower in “Percent Effect” value: -2.499% for the first, -16.63% for the second.

Compared with CCCOc1cc(C)c2c(c1C)C[C@H]([C@H](C)C(=O)O)CC2, CCOc1ccc(Cl)cc1C(C(=O)O)N1CCOCC1 (configuration not stated) is lower in “Percent Effect” value: -9.304% for the first, -18.5% for the second.

Going from CNS(=O)(=O)CC(=O)N1CC2(CCCC2)c2c(F)cccc21 to CN(C)c1cc(C(=O)NCC2(c3cccc(F)c3)CCOCC2)ccn1, the “Percent Effect” value rises from -10.56% to -10.3%.

First: CCS(=O)(=O)N1CCC(NCC2CNc3cc(C)nn3C2)CC1 (configuration not stated)
Second: Cc1cc(C)n(CCN2CCN(C(=O)c3ccc(Br)o3)CC2)n1
The “Percent Effect” value of the first is lower: -5.639% for the first, 17.42% for the second.

First: CC(=O)Nc1ccc2c(c1)C1(CCOCC1)C(=O)N2c1ccsc1
Second: CCc1ccccc1OC1CN(C(=O)c2ccsc2)C1
The “Percent Effect” value of the first is higher: 7.168% for the first, -5.309% for the second.

First: OCCN1CCCCC1C1OCCO1 (configuration not stated)
Second: C1CC(CN2CCCCC2C2OCCO2)C1 (configuration not stated)
The “Percent Effect” value of the first is higher: 89.19% for the first, 19.65% for the second.

First: COC(=O)c1ccc(NC(=O)CN2CCCCC2C2OCCO2)cc1 (configuration not stated)
Second: COc1ccc(NC(=O)CN2CCCCC2C2OCCO2)cc1 (configuration not stated)
The “Percent Effect” value of the first is lower: -2.306% for the first, 17.05% for the second.

Compared with c1ccc(Cc2noc(CN3CCCCC3C3OCCO3)n2)cc1 (configuration not stated), C1CCN(CCN2CCCCC2C2OCCO2)CC1 (configuration not stated) is higher in “Percent Effect” value: -5.666% for the first, 105.6% for the second.

First: CCn1cc(NC(=O)NCC2(N3CCOCC3)CCSC2)cn1 (configuration not stated)
Second: CCn1cc(NC(=O)NCC(C)O)cn1 (configuration not stated)
The “Percent Effect” value of the first is lower: -22.54% for the first, -13.78% for the second.

First: CCn1cc(NC(=O)NCCc2ccc3c(c2)OCCO3)cn1
Second: CCn1cc(NC(=O)NCCc2ccc3c(c2)OCO3)cn1
The “Percent Effect” value of the first is higher: 126.5% for the first, 124.8% for the second.

Compared with Cn1cc(CCNC(=O)CCc2ccc3c(c2)OCO3)cn1, CCCn1cc(C(=O)NCCc2ccc3c(c2)OCO3)c(C)n1 is lower in “Percent Effect” value: -1.168% for the first, -4.07% for the second.

First: CCn1cc(NC(=O)NCc2ccc3c(c2)OCO3)cn1
Second: CCn1cc(NC(=O)NCc2ccc(CO)c(F)c2)cn1
The “Percent Effect” value of the first is higher: 135.2% for the first, 112.4% for the second.

First: O=C(Cn1cc(Cl)cn1)Nc1ccc2c(c1)OCCCO2
Second: CCn1cc(NC(=O)Nc2ccc3c(c2)OCCO3)cn1
The “Percent Effect” value of the first is lower: -3.42% for the first, 131.1% for the second.

First: Cc1nn(C)c(C)c1CN(Cc1cccn1-c1ccccn1)C(C)C
Second: CC(c1cccs1)N(C)C(=O)c1cc(CN(C)Cc2ccccc2)on1 (configuration not stated)
The “Percent Effect” value of the first is higher: -9.247% for the first, -11.33% for the second.

Going from CCc1cnc(N2CCN(Cc3ccno3)CC2)s1 to Cc1cncc(C(=O)N2CCN(c3cnn(C)c(=O)c3)CC2)c1, the “Percent Effect” value falls from 1.528% to -23.7%.

Going from CC(C)c1nnc(NC(=O)NCc2ccc(CO)c(F)c2)s1 to CCc1ccc(C(=O)NCc2ccnc(C)n2)cc1, the “Percent Effect” value rises from -3.606% to 0.2592%.

First: CCn1cc(NC(=O)NC(CO)Cc2c[nH]c3ccccc23)cn1 (configuration not stated)
Second: CCN1CCC(CC(=O)NCC(O)c2ccc3ccccc3c2)CC1 (configuration not stated)
The “Percent Effect” value of the first is lower: -9.205% for the first, -0.749% for the second.

First: O=C(c1ccccn1)N1CCC(c2nc(O)cc(-c3ccncc3)n2)C1 (configuration not stated)
Second: O=C(c1cccnc1)N1CCC(c2nc(O)cc(-c3ccncc3)n2)C1 (configuration not stated)
The “Percent Effect” value of the first is higher: 109.3% for the first, 89.59% for the second.

Going from O=C(c1ccccn1)N1CCCC(c2nccn2Cc2ccncc2)C1 (configuration not stated) to O=C(c1ccccn1)N1CCC(c2nccn2Cc2ccncc2)CC1, the “Percent Effect” value rises from -10.11% to 7.014%.

Compared with CC(C)C(=O)N1CCC(c2nc(O)cc(-c3ccncc3)n2)CC1, CC(C)(C)C(=O)N1CCC(c2nc(O)cc(-c3ccncc3)n2)CC1 is higher in “Percent Effect” value: -8.577% for the first, 112.4% for the second.

First: COCc1cc(CNC(=O)c2c(O)cccc2O)n[nH]1
Second: Cc1cc(CNC(=O)CCc2ccc(S(N)(=O)=O)cc2)no1
The “Percent Effect” value of the first is higher: 12.71% for the first, -2.333% for the second.

First: CC(C)N1CCc2[nH]nc(C(=O)N3CCCC3C)c2C1 (configuration not stated)
Second: CC(C)Nc1ccc2nc(C3CCN(C(C)C)CC3)nn2c1.O=C(O)C(F)(F)F
The “Percent Effect” value of the first is lower: -13.09% for the first, 7.625% for the second.

First: CCOCCCNC(=O)NC(C)c1ccc(-n2cncn2)cc1 (configuration not stated)
Second: CCOCCNC(=O)c1ccn(S(=O)(=O)c2ccc(C)cc2)c1
The “Percent Effect” value of the first is lower: -14.96% for the first, -5.067% for the second.

Going from COCC(C)N(C)C(=O)c1ccc2nncn2c1 (configuration not stated) to CCN1CCC(c2nc3ccc(NC(C)C)cn3n2)CC1.O=C(O)C(F)(F)F, the “Percent Effect” value falls from 2.79% to -4.484%.

First: NC(=O)C1CCN(Cc2cc3c(cc2Br)OCCO3)C1 (configuration not stated)
Second: Cc1ccc(CN2Cc3nnn(C)c3C(COCC3CC3)C2)s1.O=C(O)C(F)(F)F (configuration not stated)
The “Percent Effect” value of the first is lower: 0.4913% for the first, 100.2% for the second.

Going from CC(C)[C@@H]1CN(C(=O)C2(c3ccccc3)CC2)C[C@H]1C(=O)O to CC(C)[C@@H]1CN(C(=O)CN(C)Cc2ccccc2)C[C@H]1C(=O)O, the “Percent Effect” value falls from 6.034% to -19.29%.

Compared with Cc1cncc(C(=O)N2CCCC(C(=O)CCc3ccccc3)C2)c1 (configuration not stated), Cc1cncc(C(=O)N2C[C@@H](C(=O)O)[C@H](C(C)C)C2)c1 is higher in “Percent Effect” value: -18.81% for the first, 102.6% for the second.

Compared with CC(C)[C@@H]1CN(C(=O)c2ccsc2)C[C@H]1C(=O)O, Cc1ccsc1C(=O)N1C[C@@H](C(=O)O)[C@H](C(C)C)C1 is lower in “Percent Effect” value: 124.9% for the first, 117.1% for the second.

First: CC(C)C1CN(C(=O)c2ccsc2)CCS1 (configuration not stated)
Second: Cc1ccsc1CNC(=O)CC1CN(C(=O)OC(C)(C)C)C1
The “Percent Effect” value of the first is higher: 1.544% for the first, -25.18% for the second.

Going from CC(C)(C)OC(=O)N1CSC[C@@H]1C(=O)NCc1ccc(C#N)cc1 to CCN(CC)S(=O)(=O)c1ccc(CCC(=O)NCc2cc(C)on2)cc1, the “Percent Effect” value rises from -6.965% to 7.778%.

Going from COCC1CN(Cc2ccc(C)s2)Cc2nnn(C)c21.O=C(O)C(F)(F)F (configuration not stated) to COCC1CN(Cc2ccc(C)o2)Cc2nnn(C)c21.O=C(O)C(F)(F)F (configuration not stated), the “Percent Effect” value falls from 106% to 3.893%.

First: Cc1ccc(CN2Cc3c(C(=O)N(C)C)nn(C)c3C2)s1.O=C(O)C(F)(F)F
Second: Cc1ccc(CN2Cc3nnn(C)c3C(COCC(=O)N(C)C)C2)s1.O=C(O)C(F)(F)F (configuration not stated)
The “Percent Effect” value of the first is lower: -8.124% for the first, 83.68% for the second.

Compared with Cc1ccc(CN2Cc3nnn(C)c3C(COCC3CC3)C2)o1.O=C(O)C(F)(F)F (configuration not stated), COCC1CN(Cc2sccc2C)Cc2nnn(CC3CC3)c21.O=C(O)C(F)(F)F (configuration not stated) is higher in “Percent Effect” value: 1.722% for the first, 8.391% for the second.

Compared with CCC(CC)NC(=O)CN1CCSCC1, Cc1ccsc1CCNC(=O)CCC(=O)NC1CCCC1 is lower in “Percent Effect” value: 2.417% for the first, -4.731% for the second.

First: CCN1CCC(c2nc3ccc(NC4CCC4)cn3n2)CC1.O=C(O)C(F)(F)F
Second: COCCN1CCC(c2nc3ccc(NC4CCC4)cn3n2)CC1.O=C(O)C(F)(F)F
The “Percent Effect” value of the first is lower: 79.67% for the first, 99.27% for the second.

Going from Cl.Cl.Cl.c1cncc(CNc2ccc3nc(C4CCNCC4)nn3c2)c1 to c1cc2nc(C3CCNCC3)nn2cc1NC1CCC1, the “Percent Effect” value rises from -18.54% to 109.6%.

Compared with COCCN1CCC(c2nc3ccc(N4CCCC4)cn3n2)CC1.O=C(O)C(F)(F)F, COCC(=O)N1CCC(c2nc3ccc(N4CCCC4)cn3n2)CC1.O=C(O)C(F)(F)F is lower in “Percent Effect” value: -8.298% for the first, -11.72% for the second.

First: CC(=O)N(C)CC(=O)NC(CC(C)C)c1cccs1 (configuration not stated)
Second: Cc1ccsc1CNC(=O)CCc1c(C)nc2cc(O)nn2c1C
The “Percent Effect” value of the first is lower: 5.598% for the first, 106.8% for the second.

First: Cc1cc(CNC(=O)CCc2c(C)nc3cc(O)nn3c2C)no1
Second: Cc1nccc(CNC(=O)CCc2c(C)nc3cc(O)nn3c2C)n1
The “Percent Effect” value of the first is lower: 92.65% for the first, 98.09% for the second.

First: NC(=O)CCCNC(=O)CCc1cc(Br)cs1
Second: O=C(CCc1cc(Br)cs1)NCCCn1ccnc1
The “Percent Effect” value of the first is higher: 8.374% for the first, -0.5451% for the second.

Compared with Cc1nc2cc(O)nn2c(C)c1CCC(=O)NCc1cc(Br)cs1, Cc1cccc(CN2CCN(c3ncnc4[nH]ccc34)CC2CCO)n1 (configuration not stated) is lower in “Percent Effect” value: 111.2% for the first, 6.168% for the second.

Going from CCN(C)C[C@@H]1CN(Cc2cccc(O)c2)C[C@@H]1CO to COc1ccc2c(c1)nc1n2[C@@H](CNCc2cnn(C)c2)COC1, the “Percent Effect” value rises from -2.333% to 1.636%.
